The values below come from PubChem BioAssay (Tox21).

Several values for one entry are separate records, joined by “and”; a condition that tells them apart may be missing. Equal values may be shown once. Inconclusive results are not listed. Where a call stands in place of a potency, no number is given. Activity calls are given as the source filed them. Unless noted, calls follow the shape of the full dose curve.

Chain of Thyrotropin receptor (Homo sapiens) (P16473 whole entry, looked up): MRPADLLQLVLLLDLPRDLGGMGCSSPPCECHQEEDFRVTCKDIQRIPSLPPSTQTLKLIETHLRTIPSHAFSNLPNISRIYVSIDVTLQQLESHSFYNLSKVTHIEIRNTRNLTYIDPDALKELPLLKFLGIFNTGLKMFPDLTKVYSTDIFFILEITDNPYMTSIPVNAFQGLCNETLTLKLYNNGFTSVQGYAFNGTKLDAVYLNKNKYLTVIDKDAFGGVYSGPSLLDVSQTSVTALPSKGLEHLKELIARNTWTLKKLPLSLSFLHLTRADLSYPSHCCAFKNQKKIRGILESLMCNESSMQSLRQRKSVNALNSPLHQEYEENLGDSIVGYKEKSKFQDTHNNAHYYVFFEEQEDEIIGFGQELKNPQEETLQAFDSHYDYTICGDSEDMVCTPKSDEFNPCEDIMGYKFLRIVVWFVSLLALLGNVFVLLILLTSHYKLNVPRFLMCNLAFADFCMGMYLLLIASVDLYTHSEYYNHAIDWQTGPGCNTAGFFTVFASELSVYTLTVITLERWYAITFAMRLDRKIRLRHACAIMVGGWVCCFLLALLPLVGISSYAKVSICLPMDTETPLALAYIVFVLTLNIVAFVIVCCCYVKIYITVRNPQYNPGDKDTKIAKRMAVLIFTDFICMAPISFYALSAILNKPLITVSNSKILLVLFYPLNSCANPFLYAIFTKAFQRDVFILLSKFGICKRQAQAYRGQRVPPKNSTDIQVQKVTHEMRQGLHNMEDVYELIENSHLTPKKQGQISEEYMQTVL

Test system in the first test: not listed separately
Put plainly: qHTS assay to identify small molecule agonists of the estrogen related receptor signaling pathway with the pleiotropic PPARgamma coactivator (PGC) from Tox21 10K library (AID 1224842; active = well fitted activation curve with a large enough effect in the repeat runs; also: nearly all actives have a fitted effect of over 15% in size). As to conditions: PGC/ERR reporter cell line, luciferase ONE-Glo, 18 h; series mostly up to 92.4 µM. The method in brief: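 PGC/ERR reporter cells (NTP line) were seeded 2,000 per well, rested 6 h at 37 C/5% CO2, then pin-dosed with compounds in DMSO for 18 h at 37 C; luciferase read by One-Glo luminescence after 30 min at room temperature.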
In general terms: qHTS replaces the single test concentration by a dilution series.
On to `CCc1cccc(C)c1N(C(=O)CCl)[C@@H](C)COC`, for which the Potency result was “inactive”.

In the case of `COP(=O)(OC)O/C(=C\Cl)c1cc(Cl)c(Cl)cc1Cl`, the Potency result is “inactive”.

Turning to `CCOP(=S)(OCC)SC(CCl)N1C(=O)c2ccccc2C1=O` (stereo unspecified), the Potency entry was “inactive”.

Turning to `Oc1ccc(Cl)c(Cl)c1`, the Potency result is “inactive”.

In the case of `COC(=O)C(C)N(C(=O)c1ccco1)c1c(C)cccc1C` (stereo unspecified), the Potency entry is “inactive”.

Take `COc1cnc(OC)n2nc(NS(=O)(=O)c3c(OCC(F)F)cccc3C(F)(F)F)nc12`: the Potency entry is “inactive”.

Turning to `CC(O)C(=O)[O][Hg][c]1ccccc1` (stereo unspecified), the Potency result is “inactive”.

For `CCCCCON=O`, the Potency entry is “inactive”.

For `CNC(=O)/C=C(\C)OP(=O)(OC)OC`, the Potency result was “inactive”.

Regarding `C[C@@H]1CC2=CC(=O)CC[C@@H]2[C@H]2CC[C@@]3(C)[C@@H](CC[C@]3(C)O)[C@@H]21`, the Potency entry is “inactive”.

As for `O=C1C[C@@H]2OCC=C3CN4CC[C@]56c7ccccc7N1[C@H]5[C@H]2[C@H]3C[C@H]46`, the Potency result is “inactive”.

Another test concerns the target Thyrotropin receptor (Homo sapiens) (UniProt P16473). The test is described as follows: qHTS assay to identify small molecule agonists of the thyroid stimulating hormone receptor (TSHR) signaling pathway (AID 1224843). Also: nearly all actives have a fitted effect of over 45% in size. Also: potency is read from the fitted curve at half-maximal effect. The conditions noted are these: TSHR-HEK293 cells, cAMP HTRF, agonist mode, 30 min; series mostly up to 92.4 µM. Put shortly: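 Cell line HEK293 with TSHR; density 800/well. Exposure 30 min RT. Readout HTRF cAMP (cAMP-d2/anti-cAMP-cryptate), 1 h RT before reading.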
As to `COc1ccc2c(c1OC)C(=O)O[C@@H]2[C@H]1c2cc3c(cc2CCN1C)OCO3`, the Potency result was “inactive”.

Turning to `CC(Cc1ccc(OCC(=O)O)cc1)NCC(O)c1csc(C(F)(F)F)n1` (stereo unspecified), the Potency result is “inactive”.

For the compound `Nc1ccc(Cl)cc1C(=O)c1ccccc1F`, the Potency result is “inactive”.

On to `O=c1c2ccccc2c(=O)c2c1cc(Cl)c1[nH]c3c([nH]c12)c(Cl)cc1c(=O)c2ccccc2c(=O)c13`, for which the Potency result was “inactive”.

In the case of `CCc1cccc(C)c1N(C(=O)CCl)[C@@H](C)COC`, the Potency was 34.4 µM (active).

In the case of `C=Cc1cccc(CCl)c1`, the Potency entry was “inactive”.

As for `CNC(C)(C)Cc1ccccc1`, the Potency result is “inactive”.

For the compound `CCC(C)Br` (stereo unspecified), the Potency entry was “inactive”.

In the case of `OCC(Br)CBr` (stereo unspecified), the Potency result is “inactive”.

Regarding `ClC1=C(Cl)[C@]2(Cl)[C@H]3[C@H]([C@@H]4C=C[C@H]3C4)[C@@]1(Cl)C2(Cl)Cl`, the Potency is 19.3 µM (active) and 13.7 µM (active).

`COC(=O)C(C)N(C(=O)c1ccco1)c1c(C)cccc1C` (stereo unspecified): the Potency entry is “inactive”.

As for `CC(O)C(=O)[O][Hg][c]1ccccc1` (stereo unspecified), the Potency is 2.43 µM (active).

Regarding `CCCCCON=O`, the Potency result was “inactive”.

As to `CNC(=O)/C=C(\C)OP(=O)(OC)OC`, the Potency result was “inactive”.

Turning to `CC(C)N(C(=O)SC/C(Cl)=C/Cl)C(C)C`, the Potency was 17.3 µM (active).

Turning to `CC[N+]1(CC)CCC(OC(=O)C(O)(c2ccccc2)c2ccccc2)C1` (stereo unspecified), the Potency entry is “inactive”.

In the case of `[O]=[Cr](=[O])([OH])[O][Cr](=[O])(=[O])[OH]`, the Potency result is “inactive”.

Consider `C[C@@H]1CC2=CC(=O)CC[C@@H]2[C@H]2CC[C@@]3(C)[C@@H](CC[C@]3(C)O)[C@@H]21`, for which the Potency result is “inactive”.

Take `CCCCc1ccccc1`: the Potency result is “inactive”.

In the case of `CC(=O)C(Cl)C(=O)N(C)C` (stereo unspecified), the Potency result is “inactive”.

As to `Clc1ccc(C2(Cn3cncn3)OCCO2)c(Cl)c1`, the Potency result is “inactive”.

Regarding `CCC1COC(Cn2cncn2)(c2ccc(Cl)cc2Cl)O1` (stereo unspecified), the Potency entry was “inactive”.

For `COc1c2c(cc3c1OCO3)CCN(C)C2`, the Potency entry was “inactive”.

For the compound `CSC(C)(C)/C=N/O`, the Potency result is “inactive”.

Turning to `Nc1cc(Cl)ccc1Cl`, the Potency entry was “inactive”.

As for `C=CCBr`, the Potency entry is “inactive”.

With `N#CCCl`, the Potency entry is “inactive”.

As to `c1cc[n+]2c(c1)-c1cccc[n+]1CC2`, the Potency entry was “inactive”.

As for `CN=C=O`, the Potency result is “inactive”.

Take `O=C1C[C@@H]2OCC=C3CN4CC[C@]56c7ccccc7N1[C@H]5[C@H]2[C@H]3C[C@H]46`: the Potency entry is “inactive”.
